Measurements from PubChem BioAssay (NCI).
Compounds without any hit were thinned out: in the full panel of roughly 83,000, 20% have a hit.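 96-well plates, one dose, 48 hours. Percent growth reported; active if below 10.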 Unmarked numbers belong to inactive results. Activity calls are given as the source filed them.

Tested on: U251 CNS
Experiment: NCI-60 one-dose screen, 48 h (100 = growth as untreated, 0 = no growth, -100 = all killed)
Conditions: 10 µM unless noted
Protocol: Growth inhibition of the U251 human tumor cell line is measured as a screen for anti-cancer activity. Cells are grown in 96 well plates and exposed to the test compound for 48 hours. Compounds are tested at a single concentration, which is 10^-5 M for most compounds. The reported endpoint is percent growth (GI% or GIPRCNT), where numbers from 0 - 100% represent growth inhibition, and numbers from -100% - 0 represent cell death. For example, a value of 40 represents 60% growth inhibition. A value of 0 means no net growth occurred over the course of the experiment. A value of -40 indicates 40% of cells at the beginning of the experiment died by the end of the experiment. A value of -100 means all cells are dead at the end of the experiment.
NCI-60 Human Tumor Cell Lines Screen was performed using the standard one-dose NCI protocol, which is described in more detail at https://dtp.cancer.gov/discovery_development/nci-60/default.htm.
Compounds with GIPRCNT values below 10 were considered active. Activity score was based on GIPRCNT using the following formula: […]
Score is 0 for GIPRCNT values of 100 or above, 50 for GIPRCNT values of 0, and 100 for GIPRCNT values of -100.

Going from `OC(c1ccccc1)(c1ccccc1)C(F)(F)F` to `NC(=O)c1c(Nc2ccccc2)nn2cc(-c3nc4ccccc4s3)c(N)nc12`, the growth falls from 109% to 101%.

First: COC(=O)c1ccc2[nH]c(O)c(C(=Nc3ccc(N(C)C(=O)CN4CCN(C)CC4)cc3)c3ccc4c(c3)OCO4)c2c1
Second: COc1ccc2cnc(N)c(C#Cc3cc(C(=O)Nc4ccc(CN5CCN(C)CC5)c(C(F)(F)F)c4)cnc3C)c2c1
The growth of the first is lower: 13.4% for the first, 17.2% for the second.

Compared with `COCC(=O)NNc1[nH]c(-c2ccc(OC)cc2)cc1C#N`, `COc1ccc(-c2nc(SCC(C)C)nc(Nc3ccc([N+](=O)[O-])cc3)c2C#N)cc1` is lower in growth: 103% for the first, 80.9% for the second.

Going from `COC1=C(OC)C(=O)c2ccccc2C1=O` to `CC1(c2ccc(Br)cc2)NC(=O)NC1=O` (stereo not given), the growth rises from 89.9% to 97.2%.

Compared with `O=C1c2cc([N+](=O)[O-])ccc2-c2cc(Cl)c(NC(=O)C(F)(F)F)cc21`, `Cn1c2c(cc(S(=O)(=O)c3ccccc3)c1=O)CCc1c-2cnn1-c1ccc(Cl)cc1` is lower in growth: 110% for the first, 20.7% for the second.

Going from `CCCCN(CCCC)CC(O)CN(CC)CC` (stereo not given) to `CCCCCCCCC1OC1CCCCCCCC(=O)O` (stereo not given), the growth falls from 102% to 91.3%.

Going from `COc1ccc(C2CC(=O)c3c(O)cc(OC4OC(COC5OC(C)C(O)C(O)C5O)C(O)C(O)C4O)cc3O2)cc1O` (stereo not given) to `CCOc1nc(-c2ccccc2)cc2c(O)c(C(=O)N/N=C/c3ccccc3O)[nH]c(=O)c12`, the growth falls from 104% to 101%.

Compared with `CN(C)CCOC(=O)C(C)(C)C`, `CCOC(=O)/C(C#N)=C(/CC)OCC` is higher in growth: 102% for the first, 103% for the second.

First: CCC(C)CC(N)O (stereo not given)
Second: Cc1ccnc2c(NC(C)CCCN)cc(O)c(O)c12 (stereo not given)
The growth of the first is higher: 106% for the first, 83.1% for the second.

First: CCCCCCCCCCCCCCCCNC(=S)N/N=C/c1ccc(O)cc1O
Second: CCCNC(=O)Oc1ccc(/C(=C(/C)Cc2ccc(OC)cc2)c2ccc(OCCN3CCCCC3)cc2)cc1
The growth of the first is lower: 59.6% for the first, 69.9% for the second.

Going from `CCOc1ccc2nc3ccc(Cl)cc3nc2c1` to `CC/C(=N\Nc1nc2ccccc2n1C)c1ccccn1`, the growth falls from 96.4% to 10.4%.

First: Oc1ccc([S+](c2ccc(O)cc2)c2ccc(O)cc2)cc1
Second: O=C(/C=C1\C(=O)N(Cc2ccccc2)c2ccccc21)c1ccc(OCCN2CCCCC2)cc1
The growth of the first is higher: 103% for the first, 50.7% for the second.

Compared with `C/C(=N\Nc1cccc(Cl)n1)c1ccccn1`, `O=Nc1c(-c2c(O)[nH]c3cc(Br)ccc23)[nH]c2ccccc12` is higher in growth: 14.5% for the first, 29.4% for the second.

Going from `N/C(=N\O)c1ccncc1` to `O=C(O)CC1Cc2ccccc2C1C(=O)O` (stereo not given), the growth falls from 106% to 103%.

Compared with `Cc1sc(NC(=O)c2ccc(C(C)(C)C)cc2)c(C(=O)O)c1C`, `COc1ccc(NC(=O)/C=C(C)/C=C/C=C(C)/C=C/C2=C(C)CCCC2(C)C)cc1` is higher in growth: 17% for the first, 26.3% for the second.

Compared with `CC(=O)OC1/C=C\CC/C=C\C1` (stereo not given), `CCOC(=O)CNS(=O)(=O)CC(=O)c1ccccc1` is higher in growth: 96.6% for the first, 96.7% for the second.

Going from `COc1ccc(C2C3(C#N)C(N)=NC(=C(C#N)C#N)C23C#N)cc1OC` (stereo not given) to `COC1NC(Cl)=C(C#N)C(C#N)(C#N)C1(C)C` (stereo not given), the growth rises from 103% to 105%.

With `CCn1cnc(C[C@H](NC(=O)[C@@H](NC(=O)Nc2cc(C(F)(F)F)cc(C(F)(F)F)c2)C(C)(C)C)C(=O)OC)c1` the growth was -94.5% [100 µM] (active).
In the case of `COc1ccc2cn3c4ccc(O)cc4[nH]c(=O)c3c2c1`, the growth is reported as 5% (active).
`CCc1ccc(C(=Nc2ccc(N(C)C(=O)CN3CCN(C)CC3)cc2)c2c(O)[nH]c3ccc(C(=O)OC)cc23)cc1` was tested, and the growth was -75.1% (active).
In the case of `C/C=C(/C)C(=O)OC1C=C(CO)C(=O)C(OC(=O)C2(C)OC2C)C1C(C)C` (stereo not given), the growth is reported as -23.1% (active).
`COc1ccccc1CNCCCN1C(=O)c2ccc3c4c(ccc(c24)C1=O)C(=O)N(CCCNCc1ccccc1OC)C3=O` was tested, and the growth was -89.5% (active).

With `N#CCc1ncc(-c2ccc(C(F)(F)F)cc2)c(NC2CCCCCC2)n1` the growth was 22.4% [100 µM].
